Measurements taken from PubChem BioAssay AID2563 (Broad Institute, 2010).
In all, about 290,000 compounds went through this assay and about 800 (0.28%) were called active.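 Rule for the calls: active = fall in fluorescence gain of 50% or more versus controls, with final raw signal at or below 3038400; inconclusive = same 50% fall but final raw signal above 3038400; inactive = fall in fluorescence gain under 50%.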 The full list was thinned out, with actives kept by preference.

target: CAAX prenyl protease 2 (Saccharomyces cerevisiae (strain ATCC 204508 / S288c)) (UniProt Q03530); experiment: yeast Rce1p protease inhibitors, primary screen, biochemical, fluorescence, cell-free homogeneous (AID 2563); conditions: yeast membranes, quenched prenylated peptide cleavage fluorescence
Sequence (Q03530 whole entry, looked up): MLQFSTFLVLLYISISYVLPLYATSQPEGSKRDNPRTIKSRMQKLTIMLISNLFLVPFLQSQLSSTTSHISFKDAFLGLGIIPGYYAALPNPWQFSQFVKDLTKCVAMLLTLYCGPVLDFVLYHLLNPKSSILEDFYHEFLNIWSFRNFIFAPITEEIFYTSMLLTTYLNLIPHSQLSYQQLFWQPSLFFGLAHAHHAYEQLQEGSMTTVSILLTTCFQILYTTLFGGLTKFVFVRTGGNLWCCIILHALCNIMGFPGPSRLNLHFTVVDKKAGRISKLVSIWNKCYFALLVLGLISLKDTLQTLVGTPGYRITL

| Structure (SMILES) | outcome |
| --- | --- |
| CC(C)CN(C(=O)COC(=O)c1ccc2ccccc2c1)c1c(N)n(Cc2ccccc2)c(=O)[nH]c1=O | inactive |
| COc1ccc(NS(=O)(=O)c2ccc(C)c(C(=O)NCC(c3cccs3)N3CCOCC3)c2)cc1 (configuration not stated) | inactive |
| CC(=O)NN1C(=O)c2ccccc2NC1c1ccccc1 (configuration not stated) | active |
| CCOC(=O)NN1C(=O)c2ccccc2NC1c1cccc(O)c1 (configuration not stated) | inactive |
| CN(C)c1ccc(C2Nc3ccccc3C(=O)N2NS(=O)(=O)c2ccccc2)cc1 (configuration not stated) | inactive |
| COCCn1c(SC(C)C(=O)NC2CC2)nnc1-c1cccc(C)c1 (configuration not stated) | inactive |
| CC(C)(C)S(=O)(=O)c1ccccc1-c1noc(-c2ccccc2)c1C(N)=O | inactive |
| CCn1c(SC(C)C(=O)Nc2ccc(N3CCOCC3)cc2)nnc1-c1ccco1 (configuration not stated) | inactive |
| Cc1ccc(C(=O)N/N=C/c2cccc3ccccc23)cn1 | inactive |
| CCCCCN(C(=O)CCC(=O)OCC(=O)NC1CCC(C)CC1)c1c(N)n(CCCC)c(=O)[nH]c1=O (configuration not stated) | inactive |
| COc1ccc(C)cc1S(=O)(=O)Nc1cc2c3c(c1)CCC(=O)N3CCC2 | inactive |
| CCCc1cc(=O)[nH]c(SCC(=O)c2c(N)n(CC(C)C)c(=O)n(C)c2=O)n1 | inactive |
| O=C(CN1C(=O)NC2(CCCC2)C1=O)OCCOc1ccc(F)cc1 | inactive |
| CCN1CCN(c2ccc(S(=O)(=O)N3CCCCC3)cc2NC(=O)c2cccc(NC(C)=O)c2)CC1 | inactive |
| Cc1onc(-c2ccccc2Cl)c1C(=O)N(Cc1ccc(N(C)C)cc1)C(C)C | inactive |
| CCc1noc(C)c1C(=O)Nc1nc2ccc(OC)cc2s1 | inactive |
| COC(C[C@@H](O)C[C@@H](O)[C@H](C)OCc1ccccc1)OC | inactive |
| COC(C[C@@H](O)C[C@H](O)[C@H](C)OCc1ccccc1)OC | active |
| COC(C[C@H](O)CC(=O)[C@@H](C)OCc1ccccc1)OC | inactive |
| Cc1ccc2nnn(Cc3cccc(C(C)(C)C)c3O)c2c1 | inactive |
| Cc1ccc2nc(NC(=O)CSc3nc(=O)n(CCCN(C)C)c4c3CCC4)sc2c1 | inactive |
| O=C(NCC(=O)N1CCCC(C(F)(F)F)C1)c1ccccc1F (configuration not stated) | inactive |
| Cc1nc(N2CCN(c3ccccn3)CC2)c2c(C)c(C(=O)Nc3ccc(F)cc3)sc2n1 | inactive |
| Cc1nc(N2CCN(c3ccccn3)CC2)c2c(C)c(C(=O)Nc3ccc(F)c(Cl)c3)sc2n1 | inactive |
| Cc1nc(N2CCOCC2)c2c(C)c(C(=O)Nc3ccc(C(F)(F)F)cc3)sc2n1 | active |
| Cc1c(C)n2c(SCC(=O)N3CCCC3)nnc2[nH]c1=O | inactive |

| Structure (SMILES) | outcome |
| --- | --- |
| Cc1cc(/C=N/n2cnnc2)c(C)n1-c1ccc2ncccc2c1 | inactive |
| Cc1nn(C)cc1C(=O)c1ccccc1 | inactive |
| Cc1cccc([C@@H]2[C@@H]3C(=O)N(Cc4ccccc4)C(=O)[C@@H]3[C@]3(Cc4ccc(Cl)cc4)C(=O)N(c4cccc(Cl)c4)C(=O)N23)c1 | inactive |
| C=CCNC(=O)C1CC2c3ccccc3C1c1ccccc12 (configuration not stated) | inactive |
| COc1ccc(S(=O)(=O)Nc2ccc3oc(C)c(C(C)=O)c3c2)cc1 | inactive |
| CC(=O)c1c(C)oc2ccc(NS(=O)(=O)c3ccccc3)cc12 | inactive |
| CC(=O)c1c(C)oc2ccc(NS(=O)(=O)c3ccc(C(=O)O)cc3)cc12 | active |
| COc1ccccc1CNC(=O)COn1nnc2ccc(S(=O)(=O)N3CCOCC3)cc21 | inactive |
| CCc1cccc(NC(=O)COC(=O)C2CCN(c3ccc(C(F)(F)F)cn3)CC2)c1 | inactive |
| O=C(NCC(c1cccs1)N1CCOCC1)c1cc(Cl)ccc1[N+](=O)[O-] (configuration not stated) | inactive |
| Cc1ccc(S(=O)(=O)N2CCC(C(=O)NCCC3=CCCCC3)CC2)cc1C | inactive |
| O=C(CCC(=O)c1cccs1)Nc1nc2ccccc2s1 | inactive |
| CC12CCC(=O)N1C(C(=O)Nc1ccc(F)c(F)c1F)CS2 (configuration not stated) | inactive |
| COc1cc2ccccc2cc1C(=O)N1CCOCC1 | inactive |
| COc1ccc(S(=O)(=O)NCc2cccnc2)cc1NC(=O)c1ccc(C)cc1 | inactive |
| COc1ccc(/C=N/NC(=O)c2ccc(Cl)cc2)cc1COC(C)=O | active |
| COc1cccc(OCc2cc(/C=N/NC(=O)c3nc(Cl)c(Cl)c(N)c3Cl)ccc2OC)c1 | inactive |
| COc1ccc(/C=N/NC(=O)c2ccccc2)cc1OS(=O)(=O)c1ccccc1 | inactive |
| CCOC(=O)N1CCN(C(=O)c2ccccc2SCC(=O)NCC2CCCCC2)CC1 | inactive |
| COc1ccccc1C(CNC(=O)c1cccc(NS(=O)(=O)c2ccc(Br)cc2)c1)N(C)C (configuration not stated) | inactive |
| CCOc1ccc(CCNC(=O)CN2C(=O)NC3(CCc4ccccc43)C2=O)cc1OCC (configuration not stated) | inactive |
| COc1ccccc1NC(=O)C(C)OC(=O)c1ccc(-n2cnnn2)cc1 (configuration not stated) | inactive |
| COc1ccc(C(=NN)c2ccc(OC)cc2)cc1 | inactive |
| CCCCn1c(N)c(N(Cc2ccccc2OC)C(=O)COc2cc(C)ccc2Cl)c(=O)[nH]c1=O | inactive |
| COc1ccc(NC(=O)CN(C)C(=O)c2n[nH]c3ccccc23)cc1 | inactive |
| CCN(CC)c1ccc(S(=O)(=O)N2CCCCC2)cc1NC(=O)C1=COCCO1 | inactive |

| Structure (SMILES) | outcome |
| --- | --- |
| CCCCn1c(N)c(N(CC(C)C)C(=O)c2cnc(C)cn2)c(=O)[nH]c1=O | inactive |
| Cc1cccc(N(Cc2ccccc2)C(=O)c2cc(S(=O)(=O)N3CCOCC3)ccc2F)c1 | inactive |
| Cc1ccc(C)c(NC(=O)COC(=O)Cn2c(C)csc2=O)c1 | inactive |
| COc1ccc(-c2ccc3nnc(SCC(=O)Nc4ccc(NC(C)=O)cc4)n3n2)cc1 | inactive |
| COc1ccc(C2CC(c3ccccc3)=NN2C(=O)c2ccc(Cl)c([N+](=O)[O-])c2)cc1 (configuration not stated) | active |
| COc1ccc(C2CC(c3ccc([N+](=O)[O-])cc3)=NN2C(C)=O)cc1 (configuration not stated) | inactive |
| COc1ccc(C2=NN(C(=O)c3cccnc3)C(c3ccccc3)C2)cc1 (configuration not stated) | inactive |
| COc1ccc(S(=O)(=O)NCC(c2ccco2)N2CCOCC2)cc1 (configuration not stated) | inactive |
| CN1CCN(c2cc3c(cc2F)c(=O)c(C(=O)O)cn3CCF)CC1 | inactive |
| CCn1cc(C(=O)NCCO)c(=O)c2cc(F)c(N3CCN(C)CC3)cc21 | active |
| CCCCNC(=O)c1cn(CC)c2cc(N3CCN(C(=O)c4ccco4)CC3)c(F)cc2c1=O | inactive |
| COc1ccc(NC(=O)CSc2nnc(Cc3ccccc3)c(=O)n2N)cc1 | inactive |
| Cc1cc(C)c(S(=O)(=O)NCC(c2ccc3c(c2)OCO3)N2CCOCC2)c(C)c1 (configuration not stated) | inactive |
| COc1ccccc1N(C)S(=O)(=O)c1ccc(Cl)c(C(=O)Nc2ccncc2)c1 | inactive |
| COCCNc1nc(N)c([N+](=O)[O-])c(NCCO)n1 | inactive |
| COCCNc1nc(N)c([N+](=O)[O-])c(N2CCCCCC2)n1 | active |
| Nc1nc(NCC(=O)O)nc(N2CCCCCC2)c1[N+](=O)[O-] | inactive |
| O=C(NCC1(N2CCCCC2)CCCCC1)c1ccc(NS(=O)(=O)c2ccc(F)cc2)cc1 | inactive |
| COc1ccc2oc(C(=O)N(CC(C)C)C3CCS(=O)(=O)C3)c(C)c2c1 (configuration not stated) | inactive |
| COc1ccc(S(=O)(=O)N2CCCCCC2)cc1C(=O)N(C)Cc1cccc(OC)c1OC | inactive |
| Cc1noc(C)c1CSCC(=O)Nc1ccc(Br)cc1Cl | inactive |
| COC(C[C@@H]1O[C@@H]1C(=O)[C@H](C)OCc1ccccc1)OC | inactive |
| COC(C/C=C/C(=O)[C@@H](C)OCc1ccccc1)OC | inactive |
| COC(C[C@@H]1O[C@@H]1C(=O)[C@@H](C)OCc1ccccc1)OC | active |
| COc1ccc(/C=N/NC(=O)c2cc(-c3cccc(C)c3)nc3ccccc23)cc1O | inactive |
| CCOC(=O)C1CCN(C(=O)COC(=O)C2CCN(S(=O)(=O)c3ccc4c(c3)OCCO4)CC2)CC1 | inactive |

| Structure (SMILES) | outcome |
| --- | --- |
| O=C(c1cc(-c2ccc(Cl)s2)nc2ccccc12)N1CCOCC1 | inactive |
| Cc1cc(C)c2nc(-c3ccco3)cc(C(=O)O)c2c1 | active |
| O=C(Nc1cccc(F)c1)c1cc(-c2ccco2)nc2ccccc12 | inactive |
| CN(C(=O)COC(=O)c1cc(-c2ccco2)nc2ccccc12)C1CCS(=O)(=O)C1 (configuration not stated) | inactive |
| CC(C)C(=O)Nc1cccc(NC(=S)NC(=O)C(c2ccccc2)c2ccccc2)c1 | active |
| CC(C)C(=O)NC(=S)Nc1ccccc1F | inactive |
| CCCCC(=O)NNC(=S)NC(=O)C(c1ccccc1)c1ccccc1 | inactive |
| CS(=O)(=O)c1ccc(C(=O)OCC(=O)NNC(=O)COc2ccc(Cl)cc2)cc1 | inactive |
| CCC(=O)c1ccc(OCC(=O)OCC(=O)NC2CCCCCC2)cc1 | inactive |
| Cc1nc2ccccn2c(=O)c1NC(=O)c1cccs1 | inactive |
| COc1ccccc1C(=O)Nc1ccccc1C(=O)Nc1ccccc1 | inactive |
| COc1ccccc1C(=O)NNC(=O)c1ccc(NC(=O)c2ccccc2)cc1 | active |
| COc1ccccc1C(=O)Nc1ccc(Nc2ccccc2)cc1 | inactive |
| Cc1nc2ccccc2c(=O)n1-c1ccc(F)c(NC(=O)c2cccs2)c1 | inactive |
| Cc1cc(C)c(S(=O)(=O)N2CCCC2CNC(=O)c2ccc3c(c2)OCO3)c(C)c1 (configuration not stated) | inactive |
| COC(=O)N/N=C/c1c[n+]([O-])c2ccccc2[n+]1[O-] | inactive |
| NS(=O)(=O)c1cc(C(=O)OCC(=O)NNC(=O)c2ccccc2)ccc1Cl | inactive |
| CCN(CC(=O)Nc1ccccc1C(F)(F)F)C(=O)CSCc1c(C)noc1C | inactive |
| COc1ccc2nc(N3CCN(C(=O)c4ccc([N+](=O)[O-])o4)CC3)sc2c1 | inactive |
| CC(=O)c1ccc(S(=O)(=O)Nc2ccc(-c3ccc4nncn4n3)cc2)cc1 | inactive |
| COC(=O)C1CCN(C(=O)NC2CC(=O)N(c3ccc4c(c3)OCCO4)C2)CC1 (configuration not stated) | inactive |
| Cc1cc(Br)ccc1NC(=O)c1cnc(N2CCN(c3ccccn3)CC2)c2ccccc12 | active |
| Cc1cc(Br)ccc1NC(=O)c1sc2ncn(CC(=O)N3CCN(c4ccccn4)CC3)c(=O)c2c1C | inactive |
| O=C(CN1CCN(c2ccccn2)CC1)Nc1ccc(Br)cc1 | inactive |
